Results from patent publication US20040191812, “Target-dependent transcription using deletion mutants of N4 RNA polymerase” (published 2004).

Experiments:
[1] = target: T1, N4 mini-vRNAP (His-tagged) (Bacteriophage N4, UniProt Q859P9 SEQ:34-1143); experiment: filter; two orders of magnitude reduction; conditions: tags: N-terminal hexahistidine (pBAD); label: 32P end-label; hairpin, 8 bp stem; ssDNA; [none]
T1 chain: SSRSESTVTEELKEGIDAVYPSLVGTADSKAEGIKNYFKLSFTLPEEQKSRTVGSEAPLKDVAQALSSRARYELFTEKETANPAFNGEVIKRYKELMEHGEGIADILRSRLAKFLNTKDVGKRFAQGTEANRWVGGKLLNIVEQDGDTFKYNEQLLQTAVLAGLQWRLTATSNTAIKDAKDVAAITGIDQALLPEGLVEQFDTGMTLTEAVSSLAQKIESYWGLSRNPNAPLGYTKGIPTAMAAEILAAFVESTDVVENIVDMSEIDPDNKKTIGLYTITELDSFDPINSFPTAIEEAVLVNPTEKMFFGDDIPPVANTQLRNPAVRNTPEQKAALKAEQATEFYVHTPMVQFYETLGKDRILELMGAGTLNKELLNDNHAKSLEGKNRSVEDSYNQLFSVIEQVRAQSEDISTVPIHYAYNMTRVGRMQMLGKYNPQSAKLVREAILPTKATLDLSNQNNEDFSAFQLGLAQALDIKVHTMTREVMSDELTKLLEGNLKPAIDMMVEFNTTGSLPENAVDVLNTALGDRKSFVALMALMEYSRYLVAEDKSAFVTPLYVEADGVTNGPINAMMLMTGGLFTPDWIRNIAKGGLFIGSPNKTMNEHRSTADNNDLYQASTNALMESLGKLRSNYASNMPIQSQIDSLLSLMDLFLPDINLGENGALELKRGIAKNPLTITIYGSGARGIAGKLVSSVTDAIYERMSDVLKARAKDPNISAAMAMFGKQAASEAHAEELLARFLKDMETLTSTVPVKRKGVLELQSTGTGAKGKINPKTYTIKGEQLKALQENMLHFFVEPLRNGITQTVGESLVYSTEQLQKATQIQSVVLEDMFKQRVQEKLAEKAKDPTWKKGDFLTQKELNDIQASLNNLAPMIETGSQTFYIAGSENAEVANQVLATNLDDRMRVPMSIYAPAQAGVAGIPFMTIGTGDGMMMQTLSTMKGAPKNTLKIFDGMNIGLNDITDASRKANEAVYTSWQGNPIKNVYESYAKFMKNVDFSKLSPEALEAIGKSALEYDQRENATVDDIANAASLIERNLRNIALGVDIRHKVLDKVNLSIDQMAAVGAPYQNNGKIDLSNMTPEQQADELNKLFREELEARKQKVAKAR

[2] = target: T1, N4 mini-vRNAP (His-tagged); experiment: filter; further one order of magnitude reduction; conditions: tags: N-terminal hexahistidine (pBAD); label: 32P end-label; hairpin; ssDNA; [none]

| Sequence | binding signal [1] | binding signal [2] |
| --- | --- | --- |
| TCCAAAAGAAGCGGAGCTTCTTT | ~100 fold lower affinity than wild type |  |
| TCCAAAAGAAGCGGAGCTTCTTTTG |  | ~1000 fold lower affinity than wild type |
